TGFb inhibitor – blocks TGF-b signaling; 410,000 compounds, 1.2% hits; Potency, µM (titrated, usually from 46.1 µM), most hits filed as inhibitors; HepG2 CAGA-GFP TGF-b/SMAD3 reporter, GFP fluorescence, 18 h; TGF-beta stimulated, 500 pg/mL final; also: nearly all actives have a fitted effect of over 65% in size
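Per well, imaged GFP fluorescence of HEPG2 CAGA-GFP cells gives the signal; cells get compound, then TGF-beta (500 pg/mL final), 18 h at 37 degrees C; %Activity versus -TGF-beta and +DMSO controls.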
ATXN viability – reduces viability in counter-screen for ATXN expression inhibitors; S2 cells (HEK-293 line with an ATXN2-luciferase reporter) viability, CellTiter-Fluor protease fluorescence, 24 h; Potency, µM (series often up to 56.7 µM), hits mostly cytotoxic; 400,000 compounds, 0.49% hits; also: nearly all actives have a fitted effect of over 40% in size
Six1-Eya2 inh – Six1/Eya2 interaction inhibition | activity change, % (concentration not given with the values) | AlphaScreen GST-Six1/His-Eya2 binding, biochemical; hits give low values | 360,000 compounds, 0.56% hits | Q15475+O00167; in the data active = activity change below about -65%; inconclusive = mostly about -30% to -63%
Target sequence (O00167 whole entry, looked up): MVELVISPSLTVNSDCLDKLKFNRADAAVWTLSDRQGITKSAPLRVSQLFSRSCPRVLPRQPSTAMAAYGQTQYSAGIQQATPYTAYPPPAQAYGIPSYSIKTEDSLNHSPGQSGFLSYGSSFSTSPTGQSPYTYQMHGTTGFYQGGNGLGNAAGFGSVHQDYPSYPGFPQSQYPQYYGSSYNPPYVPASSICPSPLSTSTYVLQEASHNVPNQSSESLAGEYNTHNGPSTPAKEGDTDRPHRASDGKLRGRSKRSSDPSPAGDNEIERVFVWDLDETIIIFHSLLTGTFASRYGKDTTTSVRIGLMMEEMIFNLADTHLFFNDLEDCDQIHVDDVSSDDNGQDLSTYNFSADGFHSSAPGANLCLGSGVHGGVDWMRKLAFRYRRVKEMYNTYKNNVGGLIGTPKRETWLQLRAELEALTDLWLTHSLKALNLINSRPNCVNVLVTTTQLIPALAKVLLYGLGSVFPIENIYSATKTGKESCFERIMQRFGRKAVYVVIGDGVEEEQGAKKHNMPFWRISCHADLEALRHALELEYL
Target sequence (Q15475 whole entry, looked up): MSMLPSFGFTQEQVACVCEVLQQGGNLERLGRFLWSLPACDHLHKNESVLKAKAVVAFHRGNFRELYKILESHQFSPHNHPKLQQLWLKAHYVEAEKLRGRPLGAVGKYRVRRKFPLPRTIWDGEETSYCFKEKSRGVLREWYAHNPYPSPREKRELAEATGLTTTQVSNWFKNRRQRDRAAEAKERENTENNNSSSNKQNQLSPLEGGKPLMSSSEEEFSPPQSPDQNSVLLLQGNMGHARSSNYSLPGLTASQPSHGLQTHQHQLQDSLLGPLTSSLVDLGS
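GST-Six1 + His-Eya2 (5X stock: 250/500 nM); Tris pH 8.0, 300 mM NaCl, 0.05% BSA, 0.02% Tween 20; GSH donor/Ni acceptor beads; 1 h 37 °C dark; AlphaScreen readout.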
CtBP-E1A blk – inhibitors of CtBP/E1A interaction. AlphaScreen GST-E1A/His-CtBP binding, 1536-well; hits give low values. activity change, % (test concentration not listed). 340,000 compounds, 0.49% hits; in the data active = activity change below about -65%; inconclusive = mostly about -30% to -63%
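Steps: dispense buffer (Tris pH 8.0, NaCl 300 mM, TCEP 1 mM, BSA, Tween 20); add 5X protein mix (GST-E1A, His-CtBP, 125 nM each); pin 23 nL compound; 2 h at 37 °C, dark; add 5X beads (50 ug/mL); 1 h; read.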
HepG2 tox-1 – counter-screen for TGF-b inhibitors: cytotoxicity in HepG2 cells. HepG2 CAGA-GFP viability, ATP luminescence, 18 h. Potency, µM (doses to about 46.1 µM), hits mostly cytotoxic. 410,000 compounds, 0.76% hits
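CellTiter-Glo luminescence gave cytotoxicity after 18 hours at 37 degrees C. The cells were HepG2 CAGA-GFP in 1% FBS DMEM, stimulated with 500 pg/mL TGF-beta after compound addition. %Activity was normalised to no-cell wells (complete cell-killing) and DMSO (no toxicity), and curves were fitted and classified.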
ATXN2 expr inh – inhibitors of ATXN2 expression | Potency, µM (series often up to 57 µM), hits mostly inhibitors | 360,000 compounds, 0.72% hits | AID 1745845 | HEK-293 ATXN2-luciferase reporter, luminescence, 24 h; also: nearly all actives have a fitted effect of over 55% in size
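ATXN2-luciferase reporter cells (luciferase flanked by upstream and downstream ATXN2 gene portions) were treated 24 h at 37 °C with compounds at up to 57 uM. SteadyGlo luminescence gave expression; GF-AFC fluorescence gave viability.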
TGFb CAGA inh – TGF-b pathway inhibition, cherry-pick retest; shares compounds with TGFb inhibitor; HepG2 CAGA-GFP TGF-b reporter, GFP fluorescence, 18 h; cells stimulated with TGF-beta, 500 pg/mL; Potency, µM (top dose mostly 46.1 µM), hits mostly inhibitors; 1,600 compounds, 63% hits; AID 720534; also: nearly all actives have a fitted effect of over 65% in size
HepG2 tox-2 – counter-screen for TGF-b inhibitors: cytotoxicity in HepG2 cells. HepG2 CAGA-GFP viability, ATP luminescence, 18 h; cells stimulated with TGF-beta, 500 pg/mL. Potency, µM (top dose mostly 46.1 µM), most hits filed as inhibitors. 1,600 compounds, 27% hits. shares compounds with TGFb inhibitor; also: nearly all actives have a fitted effect of over 70% in size
CCL64 TGFb inh – TGF-b inhibition, CCL64 orthogonal assay. shares compounds with TGFb inhibitor. CCL64 CAGA-GFP reporter, TGF-b stimulated, GFP fluorescence, 18 h. Potency, µM (top dose mostly 46.1 µM), actives largely listed as inhibitors. 1,600 compounds, 41% hits; also: nearly all actives have a fitted effect of over 65% in size
TGFb COP inh – blocks TGF-b signaling in HepG2 COP reporter. HepG2 COP-GFP TGF-b reporter, GFP fluorescence, 18 h; cells stimulated by added recombinant TGF-beta. Potency, µM (top dose mostly 46.1 µM), hits mostly inhibitors. shares compounds with TGFb inhibitor. 1,600 compounds, 3% hits; also: nearly all actives have a fitted effect of over 70% in size
A number is an active result; 0 = inactive; ? = inconclusive; - = no result shown; ! = not confirmed by another sample. Hits are enriched below; roughly 2.8% of the tested compounds scored in any of these assays. Unless noted, calls follow the shape of the dose curve; as a rule, active = well fitted curve in the direction sought with a large enough effect; inconclusive = small, poorly fitted or top-dose-only effect, or another doubt; inactive = no such curve, though single readings can be large; an effect the other way counts as inactive or inconclusive.

SMILES | TGFb inhibitor | ATXN viability | Six1-Eya2 inh | CtBP-E1A blk | HepG2 tox-1 | ATXN2 expr inh | TGFb CAGA inh | HepG2 tox-2 | CCL64 TGFb inh | TGFb COP inh
COc1cc(C2NC(=O)NC(C)=C2C(=O)Nc2cc(C)cc(C)c2)ccc1O (stereo not drawn) | 0 | 0 | - | - | 0 | 0 | - | - | - | -
COC(=O)c1c(NC(=O)c2ccc([N+](=O)[O-])o2)sc2c1CCN(C(C)C)C2 | 20µM | ? | ? | 0 | 0 | ? | 2.6µM | 10µM | 26µM | 0
CN(Cc1ccccc1)c1cc2c(c3c1ccn3C)C1CCC2O1 (stereo not drawn) | ? | 0 | ? | ? | 0 | 0 | - | - | - | -
Cc1ccc(N(CC(=O)Nc2ccc(Br)cc2)S(=O)(=O)c2cccs2)cc1 | 0 | 0 | - | - | 0 | 0 | - | - | - | -
COc1cc(OC)c(NC(=O)c2ccc3c(Cl)c4c(nc3c2)CCCC4)cc1Cl | 0 | 0 | - | - | 0 | 0 | - | - | - | -
CC(=O)Nc1ccc(N=Cc2c(O)c(C(=O)Nc3ccccc3)cc3ccccc23)cc1 | 7.1µM | 0 | 0 | - | 0 | - | 0 | 12µM | 4.6µM | 0
CC(/C=N/Nc1nnc(C)c(=O)[nH]1)=C\c1ccccc1 | 0 | 0 | 0 | 0 | 0 | 0 | - | - | - | -
CCc1nc(Nc2ccncc2)c2oc3ccccc3c2n1 | ? | ? | 0 | 0 | 0 | ? | 12µM | ? | ? | 0
O=C(C(=O)c1cc(Br)ccc1O)c1cc(Br)ccc1O | 6.3µM | ? | 0 | 0 | 0 | ? | 6.5µM | 12µM | 4.6µM | 0
O=C(NCC1Cc2cc(F)cc(-c3cccnc3)c2O1)c1cnn(-c2ccccc2)c1 (stereo not drawn) | - | 0 | - | - | - | - | - | - | - | -
CCC(CC)C(=O)N(C)c1c(C)nc2c(OCc3cccc(Cl)c3)cccn12 | 0 | 0 | 0 | 0 | 0 | ? | - | - | - | -
O=C1c2ccccc2C(=O)c2c1oc(C(F)(F)F)c2C(=O)c1ccccc1 | 1.12µM | ? | 0 | 0 | 1.12µM | ? | 4.61µM | 4.11µM | 4.61µM | 3.66µM
O=C(CN(CCc1ccccc1)S(=O)(=O)c1ccc(Cl)cc1)N/N=C/c1ccc2c(c1)OCO2 | ? | ? | 0 | 0 | 0 | 0 | ? | 0 | 0 | 0
COc1ccc(COc2cc(-c3cccc(OC)c3)nc3ccc(N)cc23)cc1 | 7.1µM | - | 0 | - | 0 | 0 | 3.3µM | 0 | 1.8µM | 0
Cc1cccc(CNc2ccc(C(CC(N)=O)NC(=O)Cc3cccc4ccccc34)cc2[N+](=O)[O-])c1 (stereo not drawn) | ? | ? | 0 | 0 | 0 | 0 | ? | ? | 1.64µM | 0
Cc1cccc(N(C(=O)CNC(=O)c2ccco2)C(C(=O)NC2CCCCC2)c2cccnc2)c1 (stereo not drawn) | 0 | 0 | 0 | 0 | 0 | 0 | - | - | - | -
COc1ccc(-c2[nH]ncc2-c2ccc(Cl)cc2)c(O)c1 | 10µM | 0 | 0 | 0 | 0 | 0 | ? | 0 | ? | 0
CCS(=O)(=O)c1ncc(Cl)c(C(=O)Nc2ccc(C)cc2)n1 | ? | - | 0 | 0 | 0 | ? | - | - | - | -
O=C(NCc1ccccc1)c1nc(S(=O)(=O)Cc2ccccc2)ncc1Cl | 6.3µM | ? | 0 | - | 8.9µM! | - | 4.6µM | 5.2µM | 2.3µM | 29µM
Cc1ccc(S(=O)(=O)N2CCN(CCc3ccccc3)CC2)c(C)c1 | ? | 0 | 0 | 0 | 0 | 0 | 23µM | ? | ? | 0
COC(=O)c1sc(NC(=O)c2ccc([N+](=O)[O-])o2)c(C#N)c1C | 4.5µM | ? | 0 | 0 | 0 | - | 7.3µM | 10µM | 15µM | 0
COc1ccc(CNC(=S)N/N=C/c2ccc(O)c(OC)c2)cc1 | 11µM | 0 | 0 | 0 | 0 | 0 | 0 | 0 | 0 | 0

Screens from PubChem BioAssay.
